Assay results published in PubChem BioAssay (NCI).
Compounds without any hit were thinned out: in the full panel of roughly 79,000, 15% have a hit. The source made the active and inactive calls. No stated cut-off is given here; in the data, active means growth inhibition above about 70%; inactive means the rest.

Columns and labels:
[1] = NCI Yeast Anticancer Drug Screen. Data for the rad52 strain (AID 147);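 further: 0% = growth of vehicle-treated control cultures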; conditions: S. cerevisiae rad52 mutant growth inhibition, hits give high values
Method in brief: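 Measured: yeast growth inhibition. System: strain with a defined DNA damage repair alteration. Reference: vehicle-treated control cultures.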

[2] = NCI Yeast Anticancer Drug Screen. Data for the wt1 strain (AID 149);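 further: 0% = growth of vehicle-treated wt1 cultures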; conditions: S. cerevisiae wt1 strain (SPY 50644) growth inhibition, hits give high values
Method in brief: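 Compounds are added to wt1 yeast cultures. Growth is then measured. Inhibition is expressed relative to vehicle-treated controls.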

[3] = NCI Yeast Anticancer Drug Screen. Data for the rad50EPP+ strain (AID 151);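 further: 0% = growth of vehicle-treated control cultures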; conditions: S. cerevisiae rad50 mutant strain, hits give high values
Method in brief: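 One strain with a rad50 alteration (rad50EPP+) was compound-treated, its growth then compared to that of vehicle controls.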

[4] = NCI Yeast Anticancer Drug Screen. Data for the mgt1 strain (AID 153); conditions: S. cerevisiae mgt1 mutant growth inhibition, hits give high values
Method in brief: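 After exposure of the mgt1 yeast mutant to compound, growth was measured and reported as inhibition compared with vehicle controls.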

[5] = NCI Yeast Anticancer Drug Screen. Data for the rad50 strain (AID 155);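 further: 0% = growth of vehicle-only cultures of the same strain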; conditions: S. cerevisiae rad50 strain growth inhibition, hits give high values
Method in brief: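 Inhibition values express reduced yeast growth in compound-treated cultures relative to vehicle-treated controls.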

[6] = NCI Yeast Anticancer Drug Screen. Data for the mec2-1 strain (AID 157); conditions: S. cerevisiae mec2-1 strain, hits give high values
Method in brief: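 Test agents were screened against the mec2-1 yeast strain, with defined DNA repair or cell cycle alteration. Growth was scored as inhibition against vehicle-only controls.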

[7] = NCI Yeast Anticancer Drug Screen. Data for the rad14 strain (AID 159);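 further: 0% = growth of vehicle-treated control cultures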; conditions: S. cerevisiae rad14 strain growth inhibition, hits give high values
Method in brief: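 A mutant yeast strain defective in DNA damage repair is treated with compound; inhibition of its growth is scored against untreated, vehicle-exposed cultures.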

[8] = NCI Yeast Anticancer Drug Screen. Data for the sgs1 mgt1 strain (AID 161);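 further: 0% = growth of cultures given vehicle only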; conditions: S. cerevisiae sgs1 mgt1 strain, hits give high values
Method in brief: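 Mutant yeast exposed to compound; growth scored against vehicle-only wells.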

[9] = NCI Yeast Anticancer Drug Screen. Data for the CLN2oe strain (AID 163);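 further: 0% = growth of vehicle-only control cultures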; conditions: S. cerevisiae CLN2oe strain, hits give high values
Method in brief: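 Here, growth inhibition in a cell-cycle-altered yeast strain after compound exposure was quantified against vehicle control growth.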

[10] = NCI Yeast Anticancer Drug Screen. Data for the cln2 rad14 strain (AID 165);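 further: 0% = growth equal to vehicle treated cultures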; conditions: S. cerevisiae cln2 rad14 strain, hits give high values
Method in brief: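 Growth of compound-exposed yeast (cln2 rad14 genotype) measured and expressed as inhibition relative to vehicle.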

[11] = NCI Yeast Anticancer Drug Screen. Data for the bub3 strain (AID 167); conditions: S. cerevisiae bub3 mutant strain, hits give high values
Method in brief: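 Steps: expose the mutant yeast strain to compound; grow alongside vehicle-treated cultures; measure growth; express inhibition against the vehicle cultures.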

[12] = NCI Yeast Anticancer Drug Screen. Data for the wt2 strain (AID 169);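 further: 0% = growth of vehicle-treated yeast cultures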; conditions: S. cerevisiae wt2 strain growth inhibition, hits give high values
Method in brief: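 Genetically defined yeast strains from a DNA-repair/cell-cycle panel were used. Compound-exposed yeast growth was measured, and the inhibition was calculated relative to vehicle treatment.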

[13] = NCI Yeast Anticancer Drug Screen. Data for the mlh1 strain (AID 171);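 further: 0% = growth of vehicle-treated control cultures of the same strain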; conditions: S. cerevisiae mlh1 strain growth inhibition, hits give high values
Method in brief: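 Here the genetically defined yeast mutant is grown with each compound, and the extent to which its growth falls below that of vehicle-exposed cells is reported.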

[14] = NCI Yeast Anticancer Drug Screen. Data for the sgs1 strain (AID 173);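 further: 0% = growth of vehicle-only control cultures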; conditions: S. cerevisiae sgs1 mutant, hits give high values
Method in brief: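 Relative growth inhibition, referenced to vehicle, was determined in a yeast strain with a defined alteration affecting DNA damage repair or cell cycle control after compound exposure.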

[15] = NCI Yeast Anticancer Drug Screen. Data for the mlh1 rad18 strain (AID 175); conditions: S. cerevisiae mlh1 rad18 strain growth inhibition, hits give high values
Method in brief: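 In this whole-cell yeast screen, a strain with altered DNA damage repair is challenged with compound, and its growth is measured against matched vehicle-treated controls.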

[16] = NCI Yeast Anticancer Drug Screen. Data for the rad18 strain (AID 177); conditions: S. cerevisiae rad18 mutant growth inhibition, hits give high values
Method in brief: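 Screen uses a yeast strain with a defined lesion in DNA damage repair; compound effect is read as loss of growth compared to untreated vehicle cultures.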

[17] = at 5.0 µM (retest, dose inferred, filed as 0.5)
[18] = at 50.0 µM (retest, dose inferred, filed as 5.0)

Measured: growth inhibition

CCCCCCCCCCNC(=O)OCC
active: [1]; at 100.0 µM 98% | [2]; at 100.0 µM 98% | [3]; at 100.0 µM 81% | [4]; at 100.0 µM 99% | [5]; at 50.0 µM 84.5% | [5]; at 100.0 µM 99% | [6]; at 50.0 µM 93.5% | [6]; at 100.0 µM 100% | [7]; at 100.0 µM 99% | [8]; at 50.0 µM 83.7% | [9]; at 100.0 µM 99% | [10]; at 50.0 µM 98.3% | [11]; at 50.0 µM 95.3% | [11]; at 100.0 µM 99% | [12]; at 100.0 µM 99% | [13]; at 100.0 µM 99% | [14]; at 100.0 µM 99% | [15]; at 50.0 µM 95%
inactive: [1]; at 1.2 µM 0% | [1]; at 3.7 µM 1% | [1]; at 11.0 µM 11% | [1]; at 33.0 µM 37% | [2]; at 1.2 µM -3% | [2]; at 3.7 µM -5% | [2]; at 11.0 µM -4% | [2]; at 33.0 µM 4% | [3]; at 1.2 µM 1% | [3]; at 3.7 µM 9% | [3]; at 11.0 µM 28% | [3]; at 33.0 µM 68% | [4]; at 1.2 µM -2% | [4]; at 3.7 µM -11% | [4]; at 11.0 µM 4% | [4]; at 33.0 µM 28% | [5]; at 1.2 µM 1% | [5]; at 3.7 µM 9% | [5]; [17] 1% | [5]; at 11.0 µM 24% | [5]; at 33.0 µM 40% | [5]; [18] 22% | [6]; at 1.2 µM -7% | [6]; at 3.7 µM -5% | [6]; [17] -7% | [6]; at 11.0 µM -6% | [6]; at 33.0 µM 7% | [6]; [18] 28% | [7]; at 1.2 µM -4% | [7]; at 3.7 µM -4% | [7]; at 11.0 µM -3% | [7]; at 33.0 µM 8% | [8]; [17] -2% | [8]; [18] 56% | [9]; at 1.2 µM 0% | [9]; at 3.7 µM 0% | [9]; at 11.0 µM 4% | [9]; at 33.0 µM 12% | [10]; [17] -55% | [10]; [18] 15% | [11]; at 1.2 µM 2% | [11]; at 3.7 µM -18% | [11]; [17] -21% | [11]; at 11.0 µM 9% | [11]; at 33.0 µM 8% | [11]; [18] 4% | [12]; at 1.2 µM -3% | [12]; at 3.7 µM -3% | [12]; at 11.0 µM 1% | [12]; at 33.0 µM 38% | [13]; at 1.2 µM -3% | [13]; at 3.7 µM 2% | [13]; at 11.0 µM 1% | [13]; at 33.0 µM 20% | [14]; at 1.2 µM -1% | [14]; at 3.7 µM -1% | [14]; at 11.0 µM 7% | [14]; at 33.0 µM 59% | [15]; [17] -15% | [15]; [18] 68%

CCC(C(=O)O)C1=C(c2ccccc2)CCc2ccccc21 (stereo unspecified)
inactive: [1]; at 1.2 µM 10% | [1]; at 3.7 µM 29% | [2]; at 1.2 µM 4% | [2]; at 3.7 µM 20% | [3]; at 1.2 µM 0% | [3]; at 3.7 µM 2% | [3]; at 11.0 µM 7% | [3]; at 33.0 µM 26% | [3]; at 100.0 µM 44% | [4]; at 1.2 µM 7% | [4]; at 3.7 µM 12% | [5]; at 1.2 µM 10% | [5]; at 3.7 µM 30% | [5]; [17] 23% | [6]; at 1.2 µM 9% | [6]; at 3.7 µM 28% | [6]; [17] 11% | [7]; at 1.2 µM 12% | [7]; at 3.7 µM 19% | [8]; [17] 6% | [9]; at 1.2 µM 14% | [9]; at 3.7 µM 23% | [10]; [17] 6% | [11]; at 1.2 µM 6% | [11]; at 3.7 µM 13% | [11]; [17] -2% | [12]; at 1.2 µM 6% | [12]; at 3.7 µM 14% | [13]; at 1.2 µM 9% | [13]; at 3.7 µM 20% | [14]; at 1.2 µM 7% | [14]; at 3.7 µM 24% | [15]; [17] 52% | [16]; at 1.2 µM 8% | [16]; at 3.7 µM 27%
active: [1]; at 11.0 µM 97% | [1]; at 33.0 µM 99% | [1]; at 100.0 µM 98% | [2]; at 11.0 µM 97% | [2]; at 33.0 µM 99% | [2]; at 100.0 µM 94% | [4]; at 11.0 µM 90% | [4]; at 33.0 µM 99% | [4]; at 100.0 µM 80% | [5]; at 11.0 µM 97% | [5]; at 33.0 µM 99% | [5]; [18] 98% | [5]; at 50.0 µM 99.5% | [5]; at 100.0 µM 91% | [6]; at 11.0 µM 95% | [6]; at 33.0 µM 99% | [6]; [18] 99% | [6]; at 50.0 µM 99.5% | [6]; at 100.0 µM 98% | [7]; at 11.0 µM 96% | [7]; at 33.0 µM 99% | [7]; at 100.0 µM 90% | [8]; [18] 99% | [8]; at 50.0 µM 99.5% | [9]; at 11.0 µM 96% | [9]; at 33.0 µM 99% | [9]; at 100.0 µM 92% | [10]; [18] 98% | [10]; at 50.0 µM 98.8% | [11]; at 11.0 µM 93% | [11]; at 33.0 µM 99% | [11]; [18] 97% | [11]; at 50.0 µM 99% | [11]; at 100.0 µM 94% | [12]; at 11.0 µM 96% | [12]; at 33.0 µM 98% | [12]; at 100.0 µM 99% | [13]; at 11.0 µM 96% | [13]; at 33.0 µM 99% | [13]; at 100.0 µM 93% | [14]; at 11.0 µM 97% | [14]; at 33.0 µM 99% | [14]; at 100.0 µM 99% | [15]; [18] 99% | [15]; at 50.0 µM 99.5% | [16]; at 11.0 µM 97% | [16]; at 33.0 µM 99% | [16]; at 100.0 µM 82%
